# From PubChem
# Sampled rows, rich in hits. Any-hit rate of the full collection: about 6.5%.
# Vaccinia mCherry = vaccinia inhibition (mCherry reporter) | Potency, µM (highest dose often 36.5 µM), for the others: at the highest dose activity change, negative = inhibition, actives largely listed as inhibitors | AID 720579 | Vaccinia virus mCherry reporter infection, fluorescence | hit rate 0.63% among 310,000; calls by dose curve; tested in A549 cells; further: potency means the concentration at half of the fitted maximal effect; nearly all actives have a fitted effect of over 35% in size
# HCMV inh = human cytomegalovirus inhibition; HFF cells, HCMV-luciferase reporter, 72 h; stronger effect = lower value; activity change, negative = inhibition, % at 57.5 µM; hit rate 4.5% among 410,000; AID 1259415; in the data active means activity change below about -60%; inconclusive means no clear call, values can overlap the other calls; inactive means above about -39%
#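 Inhibition of viral replication was scored as loss of reporter luminescence in HFFs infected with HCMV-luciferase (MOI 1 PFU/cell) for 72 h; compounds tested at 2 doses, normalized to buffer and Salinomycin controls.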
# VACV Venus inh = inhibitors of vaccinia virus (Venus reporter); Vaccinia virus Venus reporter expression, fluorescence; Potency, µM (doses to about 36.5 µM), for the others: top-dose activity change, negative = inhibition, most hits filed as inhibitors; hit rate 0.46% among 330,000; calls by dose curve; tested in A549 cells; further: potency means the concentration at half of the fitted maximal effect; nearly all actives have a fitted effect of over 30% in size
# LASV entry inh = Lassa virus entry inhibition; hit rate 1.2% among 300,000; Potency, µM (highest dose often 37.9 µM), inactives show at the top dose activity change, negative = inhibition, most hits filed as inhibitors; Lassa virus pseudotype entry inhibition, cell reporter; calls by dose curve; tested in HEK293 cells; further: potency means the concentration at half of the fitted maximal effect; nearly all actives have a fitted effect of over 50% in size
# FMDV antiviral = antivirals against foot and mouth disease virus | FMDV antiviral cell-based qHTS | Potency, µM (titrated, usually from 57.9 µM), without a hit: at the top dose activity change, negative = inhibition, most hits filed as inhibitors | hit rate 1.2% among 410,000; calls by dose curve; tested in HEK293T cells; further: read-out not given here; potency means the concentration at half of the fitted maximal effect; nearly all actives have a fitted effect of over 45% in size
# Marburg entry inh = Marburg virus entry inhibition. Marburg virus pseudotyped entry inhibition, cell reporter. Potency, µM (series often up to 37.8 µM), for inactives: top-dose activity change, negative = inhibition, hits mostly inhibitors. hit rate 1.8% among 300,000. AID 540276; calls by dose curve; tested in HEK293 cells; further: potency means the concentration at half of the fitted maximal effect
# * marks the source's active call; other numbers are inactive results; i = inactive; ? = inconclusive; / = no result shown; [ ] = dose if it differs, or a comment. On the % scale 0 is the no-effect control and ±100 the full control effect.
SMILES,Vaccinia mCherry,HCMV inh,VACV Venus inh,LASV entry inh,FMDV antiviral,Marburg entry inh
CSc1nnc(-c2cccc(NC(=S)NN)c2)o1,i,-66*,-12%,/,4%,/
COc1ccc(O)c(C(=O)CC(=O)c2ccc(F)cc2)c1,-2%,4,-10%,10µM*,0%,13µM*
CC(C)(C)OC(=O)N1CCC(c2c(C(=O)N3CCN(c4ccccn4)CC3)cnn2-c2cccc(F)c2)CC1,-10%,0,-10%,?,-21%,/
CCc1ccc(C(=O)c2cn(CC(=O)Nc3cccc(OC)c3)c3ccc(OC)cc3c2=O)cc1,-4%,-13,-13%,-24%[46.1 µM],9%,?
COc1cccc(-n2c(=O)c3c(C)c(C(=O)N(C)C)sc3n(Cc3ccc(F)cc3Cl)c2=O)c1,-12%,50,-16%,-18%[46.1 µM],?,/
CC(=O)c1sc(NC(=O)C=C(C)C)nc1C,/,-69*,/,8%,47%,1%
OC(c1ccc(F)cc1)c1nc(-c2ccccc2)cs1 (stereo unspecified),5%,48,-25%,/,48%,/
Cc1ccc(NC(=O)CCc2c[nH]c3ccccc23)nc1,-14%,-74*,-22%,?,4%,?
C=CCNC1=C(Cl)C(=O)c2ccccc2C1=O,?,68,13µM*,?,-14%,?
COC(=O)NC(CCc1ccccc1)C(C(=O)OC)C(=O)OC (stereo unspecified),/,/,/,?,/,13%[14.2 µM]
Cc1nc2c(-c3ccc(Cl)cc3)cnn2c(N)c1-c1ccc(F)cc1,/,?,/,/,0.79µM*,/
CC(=O)Nc1ccc(/C(C)=N/NC(=O)C2CC2c2ccccc2)cc1 (stereo unspecified),-4%,-11,-2%,0.018µM*,-11%,3%
CCSc1ncc(Cl)c(C(=O)Nc2nc3ccc(S(C)(=O)=O)cc3s2)n1,-10%,-26,-17%,-11%[46.1 µM],-22%,?
S=c1[nH]cnc2scc(-c3ccc(Br)cc3)c12,-8%,-87*,-25%,-29%[46.1 µM],-20%,?
CN(C)c1ccc(/C=C/c2ccnc3ccc(I)cc23)cc1,-20%,/,25%,/,/,/
COc1cccc(C(O)c2nc(-c3cc4ccccc4o3)cs2)c1 (stereo unspecified),i,3,-11%,/,9%,/
O=C(NC1CCCCC1)N1CC(=O)N2[C@H](CO)[C@@H](c3ccc(Br)cc3)[C@@H]2C1,/,-18,/,/,/,/
CCN(CC)CCN(C(=O)CCS(=O)(=O)c1ccccc1)c1nc2cc(C)cc(C)c2s1,-2%,-8,-20%,?,?,?
COc1ccc(C(=O)c2coc3c2C(=O)C(=O)c2ccccc2-3)cc1,-13%,68,?,11µM*,41%,?
COc1ccc(S(=O)(=O)Nc2cc3c(C(C)=O)c(C)oc3c3ccccc23)cc1,-25%,-76*,?,?,0%,?
CC(C)c1ccc(C2Sc3ccccc3NC3=C2C(=O)c2ccccc23)cc1 (stereo unspecified),-14%,-100*,-19%,18%[46.1 µM],7.9µM*,?
Cc1oc2c(c1C(=O)c1ccc(Cl)cc1)C(=O)C(=O)c1ccccc1-2,-5%,?,0%,-27%,?,-22%
COC(=O)C1Cc2c([nH]c3ccccc23)C2CCC(=O)N12 (stereo unspecified),i,-2,-7%,/,-6%,/
Cc1ccc(N2NC(=O)/C(=C\c3cc4c(cc3[N+](=O)[O-])OCO4)C2=O)cc1C,i,102,-10%,-7%,13µM*,5%
N#Cc1c(-c2ccc(Cl)cc2)n(O)c2ccccc12,?,/,?,13µM*,0%,8.9µM*
CCN(CC)S(=O)(=O)c1ccc2c(c1)nc(CCC(=O)Nc1ccc3c(c1)OCO3)n2CC,i,-68*,-10%,16%,-9%,?
S=C(NCC1CCCO1)Nc1cccc(Cl)c1 (stereo unspecified),-24%,?,-14%,24%,52%,7%
Cc1ccc(CCNC(=O)c2cc3c(s2)-c2ccccc2OC3)cc1,-3%[7.34 µM],-89*,-13%[7.34 µM],/,-15%,-1%[46.1 µM]
